This is part of a sample that, as a whole, favours compounds with a hit. Of some 83,000 tested, about 20% had one in any assay.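 How to read the values: 0–100, growth inhibition (40 = 60% inhibited); 0, no net growth; -100 to 0, cell death (-40 = 40% of starting cells died; -100 = all dead).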 Values without a mark were called inactive. Activity calls are given as the source filed them. How the source made its calls: active means growth percent below 10; inactive means the rest.
system: MDA-MB-468 breast; assay: NCI-60 one-dose screen, 48 h (100 = growth as untreated, 0 = no growth, -100 = all killed); settings: 10 µM unless noted

Question: With COc1ccc(-c2nc3cc(Cl)c(Cl)cc3n2CC(=O)N=Nc2c(O)[nH]c3ccc(Cl)cc23)cc1 as the molecule, how does the growth read?
Answer: -40.1% (active)

Question: For CN1C2CCC1CN(c1cnc(C(=O)Nc3cc(F)cc4cccnc34)cn1)C2, which growth is on record?
Answer: 13.1%

Question: For COc1cc(C(=O)/C=C/c2c(C)n([O-])c3ccc(C(F)(F)F)cc3[n+]2=O)cc(OC)c1OC, which growth is on record?
Answer: 36.8%

Question: For O=C(/C=C/c1ccco1)Nc1ncc(Cc2cc(Cl)ccc2Cl)s1, which growth is on record?
Answer: 14.6%

Question: For CC1(C)CC[C@]2(C(=O)O)CC[C@]3(C)C(=CC[C@@H]4[C@@]5(C)C[C@@H](Cc6cn([C@@H]7O[C@H](CO)[C@@H](O)[C@H](O)[C@H]7O)nn6)[C@H](O)C(C)(C)[C@@H]5CC[C@]43C)[C@@H]2C1, which growth is on record?
Answer: 87%

Question: For COc1ccc2[nH]c(=O)c(/C=C/C(=O)c3ccccc3OC)cc2c1, which growth is on record?
Answer: 16.7%

Question: COc1c(C(=O)Nc2ccc(C)c(Br)c2)ccc2ccccc12 was tested. Which growth did it give?
Answer: 87.9%

Question: How did the growth turn out when c1ccc(N2N=C(c3cccc(Nc4ccncc4)c3)CC2c2ccc3c(c2)OCO3)cc1 (stereo not drawn) was run?
Answer: 15.1%

Question: For CCOC(=O)c1cc(C#N)n2ccc3ccccc3c12, which growth is on record?
Answer: 98.4%

Question: With Cc1cc[n+](CCCC[n+]2ccc(C)cc2)cc1 as the molecule, how does the growth read?
Answer: 99%

Question: With CC(C)(C)CC(C)(C)c1ccc(OCCO)cc1 as the molecule, how does the growth read?
Answer: 113%

Question: Which growth does the source give for Fc1c[c-]c(-c2ccccn2)c(F)c1.[CH3-].[Pt+2].c1ccc(P(C[PH+](c2ccccc2)c2ccccc2)c2ccccc2)cc1 here?
Answer: -38.3% (active)

Question: O=C(CSc1nnc(-c2ccc(Cl)cc2)o1)Nc1ccc(C(=O)/C=C/c2ccccc2)cc1 was tested. Which growth did it give?
Answer: 98.7%
